# Laboratory results reported in paper PMC5540273 (PLoS ONE, 2017).
# Assays:
# Details in all cases: concentration: 1 μM, replicates: in singlicate; n = 1
# ALK = system: ALK
# AMPK-alpha1 = system: T1, AMPK-alpha1
# T1 construct: gene PRKAA1
# AMPK-alpha2 = system: T2, AMPK-alpha2
# T2 construct: gene PRKAA2
# ANKK1 = system: ANKK1
# ARK5 = system: T3, ARK5
# T3 construct: gene NUAK1
# ASK1 = system: T4, ASK1
# T4 construct: gene MAP3K5
# ASK2 = system: T5, ASK2
# T5 construct: gene MAP3K6
# AURKA = system: AURKA
# AURKB = system: AURKB
# AURKC = system: AURKC
# 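Note: KINOMEscan kinase panel screen.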
SMILES,%Inh (ALK) [%],%Inh (AMPK-alpha1) [%],%Inh (AMPK-alpha2) [%],%Inh (ANKK1) [%],%Inh (ARK5) [%],%Inh (ASK1) [%],%Inh (ASK2) [%],%Inh (AURKA) [%],%Inh (AURKB) [%],%Inh (AURKC) [%]
Cc1nc(N(C)[C@H]2CN(C(=O)CC#N)CC[C@H]2C)c2cc[nH]c2n1,0,0,0,0,0,0,0,0,0,0
O=C(Nc1n[nH]c2nc(-c3ccccc3)c(Br)cc12)C1CC1 [SB-708998],1,12,18,14,0,0,0,7,4,36
COC(=O)c1c(-c2ccccc2)c2cc(C)ccc2c(=O)n1Cc1ccccc1,0,0,0,0,4,0,0,0,9,0
Cn1c(=O)c(F)c(Nc2ccc(I)cc2F)c2c(=O)n(OC[C@H](O)CO)cnc21,0,0,13,0,0,0,0,0,9,30
COc1cc2nccc(Nc3ccc(OCc4ccc(NC(C)=O)cc4)cc3)c2cc1OC.Cl [GW440135],5,15,10,0,28,3,0,0,0,0
CCS(=O)(=O)c1ccc(OC)c(Nc2ncc(-c3ccc(F)cc3)o2)c1.Cl [GW591947],22,8,17,7,3,0,0,3,0,26
CCn1c(-c2ccoc2)nc2cnccc21 [SB-733887],31,10,9,0,0,23,5,16,45,10
O=C(Nc1n[nH]c2cc(-c3ccccc3F)ccc12)C1CC1 [SB-733371],0,0,0,10,0,0,0,16,51,46
COc1cc(OC)cc(-c2cc3cnc(N)nc3nc2NC(=O)NC(C)(C)C)c1,0,0,15,0,0,0,0,0,0,0
O=c1cc(N2CCOCC2)nc2n(Cc3ccc(F)c(Cl)c3)ccn12 [GSK2297099],20,0,19,13,14,2,0,0,0,0
COC(=O)c1c(-c2ccccc2)c2cc(Br)ccc2c(=O)n1Cc1ccc(NC(=O)CCC(=O)O)cc1,52,21,22,0,0,2,0,0,9,0
COc1ccc(-c2coc3ccc(-c4nnc(SCc5cccc(C#N)c5)o4)cc23)cc1,0,7,0,19,16,9,6,22,12,0
Cl.NS(=O)(=O)c1cccc(Nc2cc(-c3ccc(F)cc3)n[nH]2)c1 [GW824645],0,0,18,0,0,0,0,4,29,0
CCCNC(=O)Nc1ccc(Oc2ncnc3ccn(C)c23)cc1,0,0,12,0,0,0,1,7,60,0
COc1cccc(C2=C(N(C)c3ccccc3)C(=O)NC2=O)c1 [SB-334865],24,6,13,0,1,18,0,11,32,0
Fc1cccc(CSc2nnc(-c3ccc4c(c3)CCO4)o2)c1,79,13,17,35,11,11,22,9,20,0
CN1C(=O)C(Nc2ccccc2)=C(c2ccccc2)C1=O [SB-300079],7,0,1,15,0,0,0,0,21,0
COc1ccc(Nc2nccc(N3CCC(NS(=O)(=O)c4ccc(NC(C)=O)cc4)C3)n2)cc1 (stereo not shown) [GSK1379729],16,20,17,8,25,7,9,7,14,30

SMILES,%Inh (ALK) [%],%Inh (AMPK-alpha1) [%],%Inh (AMPK-alpha2) [%],%Inh (ANKK1) [%],%Inh (ARK5) [%],%Inh (ASK1) [%],%Inh (ASK2) [%],%Inh (AURKA) [%],%Inh (AURKB) [%],%Inh (AURKC) [%]
CCC(=O)c1c(-c2ccccc2)c2cc(Cl)ccc2c(=O)n1Cc1cc(S(C)(=O)=O)n(CCC(C)(C)O)n1,0,19,15,8,10,15,8,16,17,12
Nc1n[nH]c2ncc(-c3ccccc3)cc12 [SB-517081],38,0,0,28,2,0,0,21,64,27
FC(F)(F)c1ccc(-c2ncn(CCCN3CCOCC3)c2-c2ccncc2)cc1 [SB-217780],0,9,4,0,0,0,0,0,0,27
CCn1c(-c2nonc2N)nc2ccccc21 [SB-693162/GW549034],0,7,0,51,3,16,2,27,37,0
Cl.c1ccc(Cn2cnc3cc(Nc4ncnc5ccccc45)ccc32)cc1 [GW272142],21,0,0,0,0,4,2,0,19,14
COc1cc(Nc2nccc(N3CCC(NC(=O)C(C)c4ccc(Cl)cc4)C3)n2)cc(OC)c1OC (stereo not shown) [GSK1379757],22,17,0,17,34,0,0,52,60,72
COc1cccc(-n2cnc3c(N)ncnc32)c1 [SKF-97416],56,2,15,14,0,4,35,0,31,5
Nc1n[nH]c2nnc(-c3ccccc3)c(-c3ccccc3)c12 [GW554060],35,0,14,0,9,0,4,0,35,13
O=C(NCc1cccs1)c1cc(C(=O)c2c(Cl)cccc2Cl)c[nH]1 [GW823670],0,8,0,0,0,19,0,0,9,1
COc1cc2ncn(-c3cc(OCc4ccncc4)c(C(N)=O)s3)c2cc1OC [GSK336313],20,0,0,0,16,6,0,17,0,4
COc1cc2nccc(Nc3cccc(Oc4ccccc4)c3)c2cc1OC.Cl [GW284543],1,12,0,0,0,0,0,5,0,0
CN(C)c1cc(-c2ccc3c(N)n[nH]c3c2)nc(N)n1 [GSK2219329],0,0,11,10,0,0,0,0,10,9
Nc1nccc2scc(-c3ccc4c(c3)CCN4C(=O)Cc3ccccc3)c12 [GSK2576924],0,0,21,21,9,6,0,9,16,25
C[C@@H]1CC[C@H](C(=O)NC2CCCCC2)CN1c1cc(-c2ccc3c(N)n[nH]c3c2)nc(N)n1 [GSK2291363],29,7,14,20,6,9,7,–,24,69
Cc1ccc(-c2ccc3c(ccc4sc5c(c43)NC[C@@H](C)N=C5N(C)C)n2)cn1,4,0,0,0,0,0,0,0,0,0
Cc1ccc(Oc2ccc(Nc3ncnc4cc[nH]c34)cc2C)cn1,7,0,14,5,0,0,0,20,0,10
CCC(=O)c1c(-c2ccccc2)c2cc(Cl)ccc2c(=O)n1Cc1cc(S(C)(=O)=O)n(CC(F)F)n1,0,0,8,0,5,0,0,0,11,0
